In PubChem BioAssay (NCATS) one finds Potency and outcome data, which are given here for six molecules.

The target in experiment [1] is Ubiquitin carboxyl-terminal hydrolase 2 (Homo sapiens) (UniProt O75604). Briefly: qHTS Validation Assay for Inhibitors of Ubiquitin-specific Protease USP2a Using CHOP2 as the Reporter (AID 463106). In short, it runs like this:
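Inhibition is expressed relative to NEM as the full-inhibition control, with concentration-response curves classed by fit quality, magnitude and activity. Enzyme (USP2 core, 10nM) meets 25nM Ub-CHOP2 after compound preincubation; readings are taken at 60min.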
Background: Quantitative high-throughput screening tests each substance at several concentrations.

In experiment [2] the target is DNA polymerase III PolC-type (Bacillus subtilis (strain 168)) (UniProt P13267). Briefly: qHTS Validation Assay for the Inhibitors of DNA Replication in Gram-Positive Bacteria (AID 485295). Note: potency is the fitted concentration of half-maximal effect. In short, it runs like this:
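Reconstituted B. subtilis Pol III holoenzyme (PolC, beta clamp, SSB, primase) preincubated with compound, then M13Gori single-stranded circular template with dNTPs/NTPs added; room temperature reaction. Stopped with EDTA/PicoGreen; dsDNA fluorescence read, EDTA as full-inhibition control.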

Experiment [3] deals with Beta-2 adrenergic receptor (Homo sapiens) (UniProt P07550). The experiment can be described thus: qHTS validation assay of beta-arrestin-biased ligands of beta2-adrenergic receptor (AID 485366). The method in brief: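 Agonism was measured as beta-arrestin recruitment to recombinant beta2-AR, releasing tTA to drive luciferase. Cells were exposed for 18 hr at 37 degrees C to a series up to 46 microM. %Activity from corrected luminescence gave concentration-response curves.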

Experiment [4] concerns the target ATP-dependent 6-phosphofructokinase (Trypanosoma brucei brucei) (UniProt O15648). The experiment can be described thus: qHTS Validation Assay to Find Inhibitors of T. brucei phosphofructokinase (AID 485368). In short, it runs like this:
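ADP-Glo luminescence, two-step: residual ATP depleted, then ADP converted to ATP for luciferase. Enzyme 1.25 nM, F6P 0.5 mM, ATP 0.1 mM, pH 8.0 TEA buffer, 45 min RT. Curves fitted and classed by quality and efficacy.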

A short description of experiment [5]: Quantitative high throughput screen for delayed death inhibitors of the malarial parasite plastid, 96 hour incubation (AID 488745). Note: nearly all actives have a fitted effect of over 70% in size. Note: potency is the fitted concentration of half-maximal effect. The method in brief: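 Readout is firefly luciferase luminescence from an integrated reporter in P. falciparum; lower signal marks inhibited growth. Cultures at 2% hematocrit and 0.1% parasitemia were treated with compound across two generations (96 h, 37 C, 5% CO2).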

In experiment [6] the target is Thioredoxin reductase 1, cytoplasmic (Rattus norvegicus) (UniProt O89049). The experiment can be described thus: qHTS Assay for Inhibitors of Mammalian Selenoprotein Thioredoxin Reductase 1 (TrxR1) (AID 488773).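 Note: drop in NADPH fluorescence over an 8 min run after selenite addition; series mostly up to about 57 µM; nearly all actives have a fitted effect of over 40% in size.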 The note with it: Potency: inhibition. In short, it runs like this: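 Inhibition is scored from the loss of NADPH fluorescence between first and last reads of an 8-min kinetic run. Selenite (400 uM) was the substrate, added after 15 min compound preincubation at room temperature.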

In experiment [7] the target is Flap endonuclease 1 (Homo sapiens) (UniProt P39748). The experiment can be described thus: qHTS Validation Assay for the Inhibitors of Human Flap endonuclease 1 (FEN1) (AID 488816). Note: potency is the fitted concentration of half-maximal effect. The method in brief:
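Steps: add FEN1 (10 nM reagent) or buffer only; pin compounds; hold 15 min at room temperature; start with substrate, 50 nM final; read at 0 and 15 min; correct, normalize and fit a four-parameter Hill curve.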

Experiment [8] concerns the target M-phase phosphoprotein 8 (Homo sapiens) (UniProt Q99549). The experiment can be described thus: qHTS Validation Assay for Inhibitors for MPP8 Chromodomain Interactions with Methylated Histone Tails (AID 488949). Note: nearly all actives have a fitted effect of over 55% in size. Note: potency is the fitted concentration of half-maximal effect. The method in brief: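 MPP8 (50 nM) was pre-bound to 50 nM biotinylated H3(1-18)K9me3 peptide in PBS pH 7.4 with 0.01% Tween-20. Compounds were then added for 30 min at room temperature, and complex disruption was read by AlphaScreen with streptavidin donor and nickel-chelate acceptor beads.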

The target of experiment [9] is Chromobox protein homolog 1 (Homo sapiens) (UniProt P83916). The experiment can be described thus: qHTS Validation Assay for Inhibitors of HP1-beta Chromodomain Interactions with Methylated Histone Tails (AID 488953). Note: nearly all actives have a fitted effect of over 50% in size. Note: potency is the fitted concentration of half-maximal effect. In short, it runs like this: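 Disruption of preformed HP1-beta:H3K9me3 peptide complexes (both 50 nM, PBS pH 7.4 with 0.01% Tween-20) is measured by AlphaScreen after 30 min compound exposure at room temperature, using streptavidin donor and nickel chelate acceptor beads at 10 ug/mL final.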

Experiment [10] deals with Methanococcus maripaludis chaperonin (MmCpn) (UniProt Q6LX38). The experiment can be described thus: High-Throughput Screening for Modulators of Cytosolic Chaperonin Activity: MmCpn Primary Screen (AID 488978).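 Note: 50 nM MmCpn enzyme hydrolysing 30 µM ATP at 37 °C.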 The method in brief:
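MmCpn at 50 nM final was preincubated 5 min at RT with compound. ATP was then added at 30 uM final for 10 min at 37 C. ADP formed was detected by Transcreener HTRF (665/590 nm).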

The target of experiment [11] is Transient receptor potential cation channel subfamily V member 1 (Homo sapiens) (UniProt Q8NER1). Briefly: HTS Assay for Compounds that Act as Enhancers of the Vanilloid Receptor 1 (AID 488979). The method in brief:
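TRPV1-expressing cells loaded with Fluo-8 calcium dye; compounds added and calcium influx read kinetically for 3 min (agonist phase), then capsaicin at EC20 added and read 2 min more for enhancement. Fluorescence ex 480/em 520 nm.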

The target of experiment [12] is Thyrotropin receptor (Homo sapiens) (UniProt P16473). Briefly: qHTS Assay for Antagonists of the Thyroid Stimulating Hormone Receptor (AID 488980). Note: series mostly up to about 58 µM. In short, it runs like this:
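TSHR-transfected HEK293 cells (2000/well) in HEPES-buffered HBSS with 70 uM RO 20-1724 were stimulated with 4 nM TSH (EC80, final) in the presence of compound. cAMP was measured by HTRF competition after lysis and 30 min at RT.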

The target of experiment [13] is D(1A) dopamine receptor (Homo sapiens) (UniProt P21728). The experiment can be described thus: HTS Assay for Allosteric Agonists of the Human D1 Dopamine Receptor: Primary Screen for Agonists (AID 488981). In short, it runs like this: (§1)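 Tetracycline-induced HEK293 T-REx cells force-coupled to calcium signalling were incubated overnight at 30 C and dye-loaded at room temperature. Calcium flux over 180 s after compound addition flagged agonists; a further 180 s read after EC20 dopamine flagged potentiators.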

The target is the same in experiment [14]. Briefly: HTS Assay for Allosteric Agonists of the Human D1 Dopamine Receptor: Primary Screen for Potentiators (AID 488982). The method in brief:
as §1

Experiment [15] has the same target. Briefly: HTS Assay for Allosteric Agonists of the Human D1 Dopamine Receptor: Primary Screen for Antagonists (AID 488983).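 Note: calcium flux response to an EC80 dopamine challenge measured with no-wash dye; nearly all actives have a fitted effect of over 65% in size.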 Note: potency is the fitted concentration of half-maximal effect. In short, it runs like this: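 Kinetic fluorescence at 1 cycle/sec tracked intracellular calcium in force-coupled, tetracycline-inducible HEK293 T-REx D1 cells. Loss of response to an EC80 dopamine dose, given 180 s after compound, marked antagonists.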

Experiment [16] in a line: qHTS Validation Assay to Find Inhibitors of Chronic Active B-Cell Receptor Signaling (AID 485345; active = well fitted curve in the direction sought with a large enough effect in the main read-out, with a control signal flat, not every such curve was filed as active). The method in brief: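 TMD8 ABC-DLBCL cells with dox-inducible green luciferase–IκBα fusion and red native luciferase; compounds 46 uM–3 nM, 4 h at 37C with doxycycline in 0.5% FBS IMDM. Green/red ratio normalized to basal and 10 uM MG-132.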
In experiment [17] the target is Thioredoxin reductase 1, cytoplasmic (Rattus norvegicus) (UniProt O89049). The experiment can be described thus: qHTS Assay for Substrates of Mammalian Selenoprotein Thioredoxin Reductase 1 (TrxR1) (AID 488772).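 Note: series mostly up to about 57 µM; a drop in NADPH fluorescence below the no-compound background marks a TrxR1 substrate.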 In short, it runs like this: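 In this dual-purpose format, potential substrates are identified from the first fluorescence read after selenite addition, not from the 8-minute delta. Rat enzyme is preincubated with NADPH and then with compound at ~22 deg C.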

For experiment [18], the target named is Tumor susceptibility gene 101 protein (Homo sapiens) (UniProt Q99816). Briefly: qHTS Validation Assay for Iinhibitors of HIV-1 Budding by Blocking the Interaction of PTAP/TSG101 (AID 485342; calls by dose curve). In short, it runs like this:
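Tsg101 binding domain (10 uM) with FITC-labeled PTAP peptide (50 nM) in HEPES pH 7.5 buffer, 20 min at r.t. with compounds. Binding measured by fluorescence polarization.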

Experiment [19] in a line: Quantitative high throughput screen for delayed death inhibitors of the malarial parasite plastid, 48 hour incubation (AID 488752). Note: nearly all actives have a fitted effect of over 65% in size. Note: potency is the fitted concentration of half-maximal effect. The method in brief:
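First, compound was pinned into RPMI 1640 medium containing 0.5% Albumax. Next, reporter-parasite-infected erythrocytes were added to 2% hematocrit and 0.1% parasitemia. After 48 h at 37 C under 5% CO2, luciferase detection reagent was added and luminescence read.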

Values joined by “and” are separate entries in the source; they are usually repeats but may differ in a detail not shown here. Equal values may be shown once. Inconclusive results are not listed. Active and inactive are the calls of the source. Unless noted, calls come from the whole dose curve; as a rule, active = well fitted curve in the direction sought with a large enough effect; inconclusive = small, poorly fitted or top-dose-only effect, or another doubt; inactive = no such curve, though single readings can be large; an effect the other way counts as inactive or inconclusive.

Chain of DNA polymerase III PolC-type (Bacillus subtilis (strain 168)) (P13267 whole entry, looked up): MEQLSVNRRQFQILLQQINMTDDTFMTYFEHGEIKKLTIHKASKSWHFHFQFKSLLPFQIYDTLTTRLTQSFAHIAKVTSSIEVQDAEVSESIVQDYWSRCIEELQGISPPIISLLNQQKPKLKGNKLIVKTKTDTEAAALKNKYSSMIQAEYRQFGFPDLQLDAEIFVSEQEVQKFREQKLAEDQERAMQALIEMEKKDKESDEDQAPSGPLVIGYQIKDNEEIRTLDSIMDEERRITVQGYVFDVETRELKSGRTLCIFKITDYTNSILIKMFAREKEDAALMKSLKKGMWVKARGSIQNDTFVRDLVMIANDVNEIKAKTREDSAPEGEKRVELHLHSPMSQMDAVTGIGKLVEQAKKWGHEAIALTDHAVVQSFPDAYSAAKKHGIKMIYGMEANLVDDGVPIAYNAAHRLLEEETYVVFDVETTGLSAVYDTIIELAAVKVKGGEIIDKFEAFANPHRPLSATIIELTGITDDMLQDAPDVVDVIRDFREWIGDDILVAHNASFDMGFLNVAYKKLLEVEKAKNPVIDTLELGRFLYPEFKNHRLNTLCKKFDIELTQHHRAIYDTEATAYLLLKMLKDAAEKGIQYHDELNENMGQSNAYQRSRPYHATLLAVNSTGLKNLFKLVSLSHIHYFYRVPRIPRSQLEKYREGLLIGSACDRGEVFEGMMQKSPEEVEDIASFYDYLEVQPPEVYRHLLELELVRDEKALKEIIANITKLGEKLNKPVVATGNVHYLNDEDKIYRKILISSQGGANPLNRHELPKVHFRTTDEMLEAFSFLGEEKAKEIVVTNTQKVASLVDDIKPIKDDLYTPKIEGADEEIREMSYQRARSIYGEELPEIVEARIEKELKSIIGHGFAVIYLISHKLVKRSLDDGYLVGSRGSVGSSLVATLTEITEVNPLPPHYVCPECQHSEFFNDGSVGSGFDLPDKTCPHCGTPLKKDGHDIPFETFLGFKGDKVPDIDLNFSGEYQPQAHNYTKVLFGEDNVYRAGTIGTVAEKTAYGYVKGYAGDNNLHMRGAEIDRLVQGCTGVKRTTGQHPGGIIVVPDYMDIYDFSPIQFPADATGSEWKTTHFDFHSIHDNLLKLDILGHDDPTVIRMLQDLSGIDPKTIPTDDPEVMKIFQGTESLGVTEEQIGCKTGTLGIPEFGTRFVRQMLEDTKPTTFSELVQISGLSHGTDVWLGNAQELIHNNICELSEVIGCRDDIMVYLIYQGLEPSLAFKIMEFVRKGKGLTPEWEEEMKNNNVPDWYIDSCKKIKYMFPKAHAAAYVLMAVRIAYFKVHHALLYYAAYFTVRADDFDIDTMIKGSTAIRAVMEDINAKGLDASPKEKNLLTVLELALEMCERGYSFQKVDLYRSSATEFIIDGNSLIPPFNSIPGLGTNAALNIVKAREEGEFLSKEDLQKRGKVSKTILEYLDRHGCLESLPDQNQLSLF
Chain of Ubiquitin carboxyl-terminal hydrolase 2 (Homo sapiens) (O75604 whole entry, looked up): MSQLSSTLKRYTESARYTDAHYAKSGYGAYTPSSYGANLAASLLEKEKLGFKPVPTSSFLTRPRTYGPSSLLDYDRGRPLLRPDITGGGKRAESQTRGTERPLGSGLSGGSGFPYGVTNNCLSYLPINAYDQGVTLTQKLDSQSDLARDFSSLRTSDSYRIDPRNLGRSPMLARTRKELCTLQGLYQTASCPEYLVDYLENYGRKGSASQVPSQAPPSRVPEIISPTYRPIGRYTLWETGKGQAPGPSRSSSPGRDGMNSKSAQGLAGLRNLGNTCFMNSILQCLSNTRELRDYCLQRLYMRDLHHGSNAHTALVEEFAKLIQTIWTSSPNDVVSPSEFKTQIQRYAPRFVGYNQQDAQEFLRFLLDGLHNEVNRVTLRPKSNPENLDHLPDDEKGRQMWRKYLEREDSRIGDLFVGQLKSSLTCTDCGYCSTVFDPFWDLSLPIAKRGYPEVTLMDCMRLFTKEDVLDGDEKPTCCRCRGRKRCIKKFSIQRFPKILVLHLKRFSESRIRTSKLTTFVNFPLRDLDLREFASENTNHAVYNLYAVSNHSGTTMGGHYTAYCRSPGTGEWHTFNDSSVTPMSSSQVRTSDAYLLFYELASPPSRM
Chain of Thioredoxin reductase 1, cytoplasmic (Rattus norvegicus) (O89049 whole entry, looked up): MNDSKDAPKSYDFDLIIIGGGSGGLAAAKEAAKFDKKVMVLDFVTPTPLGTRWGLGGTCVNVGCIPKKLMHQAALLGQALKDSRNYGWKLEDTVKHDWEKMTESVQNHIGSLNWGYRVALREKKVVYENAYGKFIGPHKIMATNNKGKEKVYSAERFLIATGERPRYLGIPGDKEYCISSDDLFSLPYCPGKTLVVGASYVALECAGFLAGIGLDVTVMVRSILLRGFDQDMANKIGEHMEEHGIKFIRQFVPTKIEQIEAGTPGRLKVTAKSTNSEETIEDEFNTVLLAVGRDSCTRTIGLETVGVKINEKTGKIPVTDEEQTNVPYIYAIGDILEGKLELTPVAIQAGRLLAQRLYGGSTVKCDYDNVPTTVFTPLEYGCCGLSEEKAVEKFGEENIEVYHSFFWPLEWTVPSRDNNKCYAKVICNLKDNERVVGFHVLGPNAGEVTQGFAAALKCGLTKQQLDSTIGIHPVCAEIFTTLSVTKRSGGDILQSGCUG
Chain of Transient receptor potential cation channel subfamily V member 1 (Homo sapiens) (Q8NER1 whole entry, looked up): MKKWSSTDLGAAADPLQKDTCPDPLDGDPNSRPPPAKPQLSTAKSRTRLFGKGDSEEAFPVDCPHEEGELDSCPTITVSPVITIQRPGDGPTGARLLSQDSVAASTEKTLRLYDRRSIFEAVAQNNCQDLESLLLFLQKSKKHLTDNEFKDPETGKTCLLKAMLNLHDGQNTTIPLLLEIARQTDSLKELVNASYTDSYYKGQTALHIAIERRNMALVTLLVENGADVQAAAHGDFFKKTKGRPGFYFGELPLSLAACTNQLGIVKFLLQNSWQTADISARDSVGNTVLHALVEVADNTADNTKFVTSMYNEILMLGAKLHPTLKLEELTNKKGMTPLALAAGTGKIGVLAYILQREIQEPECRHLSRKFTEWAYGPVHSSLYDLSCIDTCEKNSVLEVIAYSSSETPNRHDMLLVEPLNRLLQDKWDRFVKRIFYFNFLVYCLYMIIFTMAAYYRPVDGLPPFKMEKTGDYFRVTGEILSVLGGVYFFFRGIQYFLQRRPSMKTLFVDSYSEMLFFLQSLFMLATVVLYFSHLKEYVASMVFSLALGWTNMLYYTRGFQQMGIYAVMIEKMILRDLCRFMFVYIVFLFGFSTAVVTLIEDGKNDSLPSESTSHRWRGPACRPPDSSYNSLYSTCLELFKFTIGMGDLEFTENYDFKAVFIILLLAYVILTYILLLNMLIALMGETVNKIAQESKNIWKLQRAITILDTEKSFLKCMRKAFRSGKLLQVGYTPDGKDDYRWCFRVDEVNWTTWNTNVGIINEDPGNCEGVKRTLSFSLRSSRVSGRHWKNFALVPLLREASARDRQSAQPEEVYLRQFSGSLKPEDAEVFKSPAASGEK
Chain of M-phase phosphoprotein 8 (Homo sapiens) (Q99549 whole entry, looked up): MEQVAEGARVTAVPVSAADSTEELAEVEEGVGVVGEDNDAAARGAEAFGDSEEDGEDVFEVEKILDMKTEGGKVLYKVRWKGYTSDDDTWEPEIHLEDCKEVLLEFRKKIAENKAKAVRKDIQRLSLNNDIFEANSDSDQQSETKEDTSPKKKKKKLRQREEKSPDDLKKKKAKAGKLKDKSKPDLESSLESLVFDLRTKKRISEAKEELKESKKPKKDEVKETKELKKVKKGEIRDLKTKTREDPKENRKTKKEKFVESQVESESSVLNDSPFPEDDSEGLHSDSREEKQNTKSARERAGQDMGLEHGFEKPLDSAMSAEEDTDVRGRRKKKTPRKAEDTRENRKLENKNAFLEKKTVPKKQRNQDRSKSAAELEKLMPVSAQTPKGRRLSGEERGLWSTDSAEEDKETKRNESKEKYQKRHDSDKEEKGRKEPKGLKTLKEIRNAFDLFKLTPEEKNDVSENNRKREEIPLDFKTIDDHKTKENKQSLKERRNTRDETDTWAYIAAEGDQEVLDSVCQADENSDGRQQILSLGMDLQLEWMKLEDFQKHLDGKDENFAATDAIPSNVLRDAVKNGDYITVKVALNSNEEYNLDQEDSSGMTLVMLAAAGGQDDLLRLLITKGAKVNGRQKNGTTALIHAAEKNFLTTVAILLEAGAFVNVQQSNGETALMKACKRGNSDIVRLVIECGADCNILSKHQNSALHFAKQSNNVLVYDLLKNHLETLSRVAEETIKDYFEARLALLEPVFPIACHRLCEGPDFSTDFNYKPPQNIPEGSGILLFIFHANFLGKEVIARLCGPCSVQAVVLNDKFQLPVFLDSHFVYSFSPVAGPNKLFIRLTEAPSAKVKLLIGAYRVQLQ
Chain of Chromobox protein homolog 1 (Homo sapiens) (P83916 whole entry, looked up): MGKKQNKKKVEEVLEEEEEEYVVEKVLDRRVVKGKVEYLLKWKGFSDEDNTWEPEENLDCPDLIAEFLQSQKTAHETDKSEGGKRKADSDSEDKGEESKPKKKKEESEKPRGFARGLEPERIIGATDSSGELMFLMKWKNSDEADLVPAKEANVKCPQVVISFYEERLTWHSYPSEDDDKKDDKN
Chain of Methanococcus maripaludis chaperonin (MmCpn) (Q6LX38 1-543): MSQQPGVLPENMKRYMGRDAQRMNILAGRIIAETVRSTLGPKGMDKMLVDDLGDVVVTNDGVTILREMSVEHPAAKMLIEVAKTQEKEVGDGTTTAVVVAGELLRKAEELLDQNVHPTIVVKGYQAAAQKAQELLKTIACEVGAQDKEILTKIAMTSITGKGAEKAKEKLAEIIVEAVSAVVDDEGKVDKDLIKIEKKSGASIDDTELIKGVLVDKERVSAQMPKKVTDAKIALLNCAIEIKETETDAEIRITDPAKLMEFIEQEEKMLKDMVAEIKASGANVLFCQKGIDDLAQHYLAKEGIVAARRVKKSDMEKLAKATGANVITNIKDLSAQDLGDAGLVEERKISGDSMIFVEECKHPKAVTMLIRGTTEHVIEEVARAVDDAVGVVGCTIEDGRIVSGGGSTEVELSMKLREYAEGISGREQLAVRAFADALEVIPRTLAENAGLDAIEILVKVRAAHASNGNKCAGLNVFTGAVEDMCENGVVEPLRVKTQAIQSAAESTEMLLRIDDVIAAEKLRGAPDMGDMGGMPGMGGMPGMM

As to `COc1ccc(C2CNC(=O)C2)cc1OC1CCCC1` (stereo not given), the Potency entry in [1], in [2], in [4], in experiment [5], in experiment [6] and in experiment [7] was “inactive” each time. The Potency result in [8], in experiment [9], in experiment [13], in experiment [14] and in experiment [15] was “inactive” throughout. The molecule was classed as inactive in experiment [3], in experiment [10], in experiment [11] and in [12].
Take `CC(C(=O)O)c1cccc(C(=O)c2ccccc2)c1` (stereo not given): the Potency entry in experiment [1], in experiment [2], in experiment [16], in [5], in [6] and in [8] was “inactive” in each case. The Potency entry in experiment [9], in [13], in [14] and in experiment [15] was “inactive” throughout. Besides, the outcome in experiment [3], in experiment [17], in experiment [10], in experiment [11] and in [12] was inactive.
Take `O=C1c2c(O)ccc(O)c2C(=O)c2c(NCCNCCO)ccc(NCCNCCO)c21`: the Potency was 1.5 µM (active) in [2]; 1.31 µM (active) in experiment [5]; 2.08 µM (active) in experiment [19]; 2.99 µM (active) in experiment [7]; 2.82 µM (active) and 6.7 µM (active) in experiment [8]; 5.62 µM (active) in experiment [9]. Besides, the call in experiment [18], in experiment [3], in experiment [17], in [10], in experiment [11] and in experiment [12] was inactive. The Potency result in experiment [6], in experiment [13], in [14] and in experiment [15] was “inactive” in each case.
Consider `CN(C)CCOC(c1ccccc1)c1ccccc1`, for which the Potency result in experiment [1], in experiment [16], in [5], in [19], in [6] and in experiment [7] was “inactive” each time. The Potency entry in experiment [9], in experiment [13], in experiment [14] and in experiment [15] was “inactive” in each case. The result in experiment [3], in experiment [17], in experiment [10], in experiment [11] and in experiment [12] was inactive.
Turning to `COc1ccccc1OCCNCC(O)COc1cccc2[nH]c3ccccc3c12` (stereo not given), the Potency result in experiment [1], in [2], in experiment [6], in experiment [7], in experiment [8] and in experiment [13] was “inactive” in each case. In addition, the Potency entry in [14] is “inactive”. For the same molecule, the molecule was classed as inactive in [17] and in experiment [10]. In experiment [15], the Potency was 8.91 µM (active).
`CC(COc1ccccc1)N(CCCl)Cc1ccccc1` (stereo not given): the Potency entry in [1], in experiment [2], in [16], in [5], in experiment [19] and in [6] was “inactive” in each case. The Potency result in experiment [13], in experiment [14] and in [15] was “inactive” throughout. For the same molecule, the molecule was called inactive in [3], in [17], in experiment [10], in experiment [11] and in [12].
